The list shows a part of the results. The hit rate among all sequences tested is not known here.
B1: HC2370 (peptide)
chain: CAEVPCHVPSAGNASASA
B2: HC873 (peptide)
chain: CAVIPTSGDVAGNASASA
B3: HC467 (peptide)
chain: CAYRLWHYPCAGNASASA
B4: HC86 (peptide)
chain: CAVVCFSMSYAGNASASA
B5: HC2284 (peptide)
chain: CADIEVVTSTAGNASASA
B6: HC463 (peptide)
chain: CAPRCLVDYPAGNASASA
B7: HC1751 (peptide)
chain: CAMEECSQDLAGNASASA
B8: HC2567 (peptide)
chain: CASTPCSAHFAGNASASA
B9: HC1003 (peptide)
chain: CARVVLSGKPAGNASASA
B10: FS-1871 (peptide)
chain: CARVKKEWEEAGNASASA
B11: FS-2196 (peptide)
chain: CARVKKSPPEAGNASASA
B12: HC678 (peptide)
chain: CAQTRGLLGCAGNASASA
B13: HC1247 (peptide)
chain: CASMLTDPSHAGNASASA
B14: FS-2663 (peptide)
chain: CARFKRSAQFAGNASASA
B15: FS-3191 (peptide)
chain: CARKKRKIKEAGNASASA
B16: FS-1845 (peptide)
chain: CADFERSRAFAGNASASA
B17: FS-2965 (peptide)
chain: CARKKRLISYAGNASASA
B18: FS-2267 (peptide)
chain: CARKKRKAAPAGNASASA
B19: FS-3192 (peptide)
chain: CARKKRKPEEAGNASASA
B20: FS-2966 (peptide)
chain: CARKKRMAKYAGNASASA
B21: HC309 (peptide)
chain: CARHWTTQGCAGNASASA
B22: HC26 (peptide)
chain: CAMEECFQHLAGNASASA
B23: HC1086 (peptide)
chain: CAILAGYGAGAGNASASA
B24: FS-2269 (peptide)
chain: CARKKRQVPYAGNASASA
B25: FS-3195 (peptide)
chain: CARKSRSKSKAGNASASA
B26: FS-1958 (peptide)
chain: CARKKRSQTYAGNASASA
B27: FS-3224 (peptide)
chain: CARKSRSPHNAGNASASA
B28: FS-1957 (peptide)
chain: CARKKRSEYYAGNASASA
B29: FS-2981 (peptide)
chain: CARKSRPNASAGNASASA
B30: HC302 (peptide)
chain: CASVFLVGQLAGNASASA
B31: CS5 (peptide)
chain: CAGDEVDGAGAGNASASA
B32: HC1343 (peptide)
chain: CATTTSSEPAAGNASASA
B33: HC2025 (peptide)
chain: CAVVLCSMSYAGNASASA
B34: HC777 (peptide)
chain: CAGSGKSTKVAGNASASA
B35: HC808 (peptide)
chain: CATYGKFLADAGNASASA
B36: HC1461 (peptide)
chain: CAKLPLAVMGAGNASASA
B37: HC1616 (peptide)
chain: CAKLGVPPLRAGNASASA
B38: FS-1827 (peptide)
chain: CARKKRISANAGNASASA
B39: FS-2878 (peptide)
chain: CAQKKRSAQYAGNASASA
B40: FS-2036 (peptide)
chain: CARKKRSAQNAGNASASA
B41: FS-1374 (peptide)
chain: CALTARFRRGAGNASASA
B42: FS-1483 (peptide)
chain: CARTDRCRRGAGNASASA
B43: FS-3104 (peptide)
chain: CARTGRQVLGAGNASASA
B44: FS-883 (peptide)
chain: CATREAFRRGAGNASASA
B45: FS-250 (peptide)
chain: CAIHARFRRGAGNASASA

Target: furin, P09958
Sequence (P09958 whole entry): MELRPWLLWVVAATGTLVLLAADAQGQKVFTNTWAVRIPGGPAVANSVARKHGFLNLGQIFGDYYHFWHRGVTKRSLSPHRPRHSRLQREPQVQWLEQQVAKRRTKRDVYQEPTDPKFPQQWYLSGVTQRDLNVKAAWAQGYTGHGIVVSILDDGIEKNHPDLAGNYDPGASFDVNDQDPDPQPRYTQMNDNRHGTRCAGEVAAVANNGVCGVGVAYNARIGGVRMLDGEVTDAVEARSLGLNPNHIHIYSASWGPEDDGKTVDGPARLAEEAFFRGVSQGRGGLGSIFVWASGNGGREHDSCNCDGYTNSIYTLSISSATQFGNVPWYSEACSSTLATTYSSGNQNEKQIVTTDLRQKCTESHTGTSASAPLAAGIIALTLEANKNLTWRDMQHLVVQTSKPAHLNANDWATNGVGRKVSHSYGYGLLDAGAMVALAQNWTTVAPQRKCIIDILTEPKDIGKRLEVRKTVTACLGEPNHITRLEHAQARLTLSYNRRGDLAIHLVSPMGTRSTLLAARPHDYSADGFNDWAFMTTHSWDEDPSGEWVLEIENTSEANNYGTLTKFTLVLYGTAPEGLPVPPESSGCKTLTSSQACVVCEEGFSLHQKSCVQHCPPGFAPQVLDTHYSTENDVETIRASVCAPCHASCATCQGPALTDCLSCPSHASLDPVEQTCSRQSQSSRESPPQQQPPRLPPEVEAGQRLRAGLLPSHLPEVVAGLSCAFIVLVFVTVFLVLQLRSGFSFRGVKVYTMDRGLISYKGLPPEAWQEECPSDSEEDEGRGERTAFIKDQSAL
Assay: furin cleavage Z-score vs untreated control; higher = more cleavage, active = 3.5 or more, inactive = 1 or less, 8 variable residues between constant flanks
Outline: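 Purified furin digested bead-held 8-mer peptide–cDNA fusions at 1:10 enzyme:substrate in 0.01 ml of 50 mM HEPES pH 7.5 with CaCl2 and NaCl for 7.5, 15 or 30 min. The cleavage Z-score compares sequencing counts of released DNA with furin-free reactions on a log scale, with lowess adjustment and median absolute deviation scaling.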

Sequence | furin cleavage Z-score (7.5 min) | furin cleavage Z-score (15 min) | furin cleavage Z-score (30 min)
B1 | -0.196 (inactive) | 0.881 (inactive) | 0.0659 (inactive)
B2 | -1.48 (inactive) | -0.378 (inactive) | 1.84
B3 | 0.186 (inactive) | 0.568 (inactive) | 0.0366 (inactive)
B4 | -0.132 (inactive) | 1.31 | 0.28 (inactive)
B5 | -0.624 (inactive) | -0.333 (inactive) | -1.16 (inactive)
B6 | 0.288 (inactive) | -0.558 (inactive) | -0.868 (inactive)
B7 | -0.0304 (inactive) | -0.261 (inactive) | 0.894 (inactive)
B8 | 1.04 | -0.481 (inactive) | 1.8
B9 | -0.899 (inactive) | -0.703 (inactive) | -0.908 (inactive)
B10 | -0.778 (inactive) | -0.527 (inactive) | -1.03 (inactive)
B11 | 3.38 | 4.49 (active) | 5.53 (active)
B12 | 0.117 (inactive) | -0.157 (inactive) | -0.705 (inactive)
B13 | 0.787 (inactive) | 1.14 | 0.981 (inactive)
B14 | 9.02 (active) | 10 (active) | 9.39 (active)
B15 | -0.575 (inactive) | -0.156 (inactive) | 2.36
B16 | -0.875 (inactive) | -0.501 (inactive) | -0.616 (inactive)
B17 | 0.348 (inactive) | 3.83 (active) | 6.5 (active)
B18 | 5.91 (active) | 5.87 (active) | 5.5 (active)
B19 | 0.523 (inactive) | 1.22 | 1.86
B20 | 5.67 (active) | 7.97 (active) | 8.42 (active)
B21 | 0.306 (inactive) | -0.845 (inactive) | 0.176 (inactive)
B22 | 0.765 (inactive) | 1.72 | 1.22
B23 | -0.899 (inactive) | -0.697 (inactive) | -0.69 (inactive)

Sequence | furin cleavage Z-score (7.5 min) | furin cleavage Z-score (15 min) | furin cleavage Z-score (30 min)
B24 | 7.32 (active) | 7.2 (active) | 5.84 (active)
B25 | 1.71 | 0.576 (inactive) | 0.352 (inactive)
B26 | 8.08 (active) | 10.2 (active) | 9.02 (active)
B27 | 7.07 (active) | 8.27 (active) | 8.28 (active)
B28 | 5.84 (active) | 8.3 (active) | 8.52 (active)
B29 | 0.905 (inactive) | -0.37 (inactive) | -0.749 (inactive)
B30 | -1.01 (inactive) | 0.196 (inactive) | -1.15 (inactive)
B31 | -1.72 (inactive) | -1.16 (inactive) | -2.65 (inactive)
B32 | 0.91 (inactive) | 0.314 (inactive) | 0.501 (inactive)
B33 | -0.0785 (inactive) | 0.317 (inactive) | -1.45 (inactive)
B34 | -0.846 (inactive) | -1.25 (inactive) | -0.383 (inactive)
B35 | -0.371 (inactive) | 0.314 (inactive) | -0.318 (inactive)
B36 | -1.04 (inactive) | 0.392 (inactive) | -1.13 (inactive)
B37 | -0.0832 (inactive) | -1.53 (inactive) | 0.294 (inactive)
B38 | 0.255 (inactive) | 0.21 (inactive) | -0.0863 (inactive)
B39 | 0.0672 (inactive) | 0.984 (inactive) | 2.02
B40 | 11.7 (active) | 14 (active) | 8.93 (active)
B41 | 10.8 (active) | 12 (active) | 9.56 (active)
B42 | 7.57 (active) | 8.52 (active) | 8.04 (active)
B43 | 0.169 (inactive) | -0.821 (inactive) | -1.11 (inactive)
B44 | -0.796 (inactive) | -0.878 (inactive) | -1.14 (inactive)
B45 | 11.1 (active) | 12.1 (active) | 9.69 (active)

Reference: the supplement of paper PMC3545927
